PNC assembly inh = inhibitors of perinucleolar compartment assembly; AID 2417; activity change (PNC), negative = inhibition, % at 10 µM; PC3M PTB-GFP, PNC prevalence imaging, 16 h; stronger effect = lower value; 140,000 tested, 3.1% active;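 active = readout at or below -70, meaning at least 70% loss of cells showing the perinucleolar compartment, a nuclear body marking cancer cells; inconclusive = readout between -30 and a set limit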
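Compounds are pinned in duplicate onto adhered PC3M cells stably expressing GFP-tagged PTB and incubated 16 h at 37 C. Cells are then fixed, nuclei stained with Hoechst, and PNC-positive cells counted.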
ALDH1A1 inh = blocks purified human ALDH1A1 activity | P00352 | Purified ALDH1A1, NADH fluorescence, propionaldehyde substrate | 220,000 tested, 7.3% active | Potency, µM (doses to about 75.3 µM), hits mostly inhibitors | AID 1030
HPGD block = HPGD (human) dehydrogenase inhibition; Potency, µM, usual class: inhibitors; purified HPGD, NADH fluorescence kinetic, PGE2 substrate; 150,000 tested, 4.3% active; AID 894
Target sequence (P15428 whole entry, looked up): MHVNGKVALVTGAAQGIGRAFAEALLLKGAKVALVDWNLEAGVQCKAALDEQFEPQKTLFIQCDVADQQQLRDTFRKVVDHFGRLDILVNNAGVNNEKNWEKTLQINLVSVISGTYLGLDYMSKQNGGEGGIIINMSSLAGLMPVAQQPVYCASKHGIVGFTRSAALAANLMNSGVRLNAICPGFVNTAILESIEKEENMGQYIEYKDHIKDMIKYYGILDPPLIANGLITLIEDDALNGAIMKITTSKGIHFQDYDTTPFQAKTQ
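NADH formation kinetics: reaction with 30 uM PGE2 and 1 mM NAD+ (final), 20 nM enzyme, Tris-HCl pH 8 with Tween 20, after 15 min compound preincubation at room temperature. Fluorescence change, last versus first of five reads.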
Each line names hits and unclear results; the compound was inactive in the other large screens; ! = not confirmed by another sample. In the library only some 11% were active in any assay of this set; here they are far more common. Unless noted, calls follow the shape of the dose curve; as a rule, active = well fitted inhibition curve with a large enough effect (not every such curve was filed as active); inconclusive = small, poorly fitted or top-dose-only effect, or another doubt; inactive = no such curve, though single readings can be large or run the other way.

Oc1ccccc1/C=N/NC(=S)NC1CC2C=CC1C2 (stereo unspecified)	ALDH1A1 inh 25µM (no result: PNC assembly inh, HPGD block)
CCCCC[C@H](O)/C=C/[C@H]1OC(=O)C[C@H](O)[C@@H]1C/C=C\CCCC(=O)O	ALDH1A1 inh inconclusive (no result: PNC assembly inh)
O=Cc1cccn1-c1ccc(O)cc1	none (no result: PNC assembly inh, HPGD block)
CCOC(=O)N1CCN(C(=O)c2ccccc2-c2ccccc2)CC1	none
CC(C)CCNC(=O)c1ccc2c(SCC(=O)O)c3c(nc2c1)CCCC3	ALDH1A1 inh inconclusive, HPGD block 28.2µM
CCOC(=O)C1=C(O)/C(=C\c2ccc(CNC(=O)C(=O)Nc3ccccc3)o2)N=C1C	PNC assembly inh inconclusive, ALDH1A1 inh 11µM, HPGD block 32µM
CC(=O)c1cccc(N=Nc2c(-c3ccccc3)[nH]n(-c3ccccc3)c2=O)c1	none (no result: PNC assembly inh, HPGD block)
CC(C)(C)n1cc(S(=O)(=O)c2ccccc2)[nH]c1=O	none (no result: PNC assembly inh, HPGD block)
C[C@H]1C=C2C=C[C@H](C)[C@H](CC[C@@H]3C[C@@H](O)CC(=O)O3)[C@H]2[C@@H](OC(=O)[C@@H](C)CCO)C1	ALDH1A1 inh inconclusive (no result: PNC assembly inh)
N#CC1=C(N)Oc2c(ccc3cccnc23)C1c1cccnc1 (stereo unspecified)	ALDH1A1 inh inconclusive, HPGD block inconclusive
N=c1ccn(Cc2ccc(Cl)c(Cl)c2)cc1	none
CCCCn1c(SCC(=O)c2cc(OC)ccc2OC)nc2cc(S(N)(=O)=O)ccc21	ALDH1A1 inh inconclusive
NC(=O)Cn1c2[n+](c3ccccc31)CC(O)CS2 (stereo unspecified)	ALDH1A1 inh 11µM
CCSC1=C(C#N)C(c2ccc(OC)c(OC)c2)CC(=O)N1 (stereo unspecified)	PNC assembly inh inconclusive
COc1ccc(C2N=C(c3ccccc3)C(C)(C)N2O)cc1OC (stereo unspecified)	PNC assembly inh inconclusive
CCN(CC)C1CCN(C(=O)CCc2nnc(CCCCc3ccccc3)o2)C1 (stereo unspecified)	none (no result: PNC assembly inh, HPGD block)
Cn1c(=O)c(-c2cc(F)cc(F)c2)nc2cnc(N3CCOCC3)nc21	none (no result: PNC assembly inh, HPGD block)
COc1ccc(-n2c(=O)c(-c3ccccc3)nc3cncnc32)cc1	none (no result: PNC assembly inh, HPGD block)
Cc1nnsc1C(=O)NC1CCCCC1	none
Cc1ccc2c(CC(=O)NCc3ccco3)coc2c1C	ALDH1A1 inh 25µM, HPGD block 2.8µM
N#CCCN(C(=O)CO/N=C/c1cccc([N+](=O)[O-])c1)c1ccccc1	ALDH1A1 inh 25.1µM (no result: PNC assembly inh, HPGD block)
N#CCCn1c(=O)cnc2cnc(Oc3cccc(Cl)c3)nc21	none (no result: PNC assembly inh, HPGD block)
O=C(c1ccccc1)c1nn(-c2ccc(Cl)cc2)cc1C(=O)c1cc2ccccc2oc1=O	none
CCOc1ccc(CNC2CCCc3ccccc32)cc1 (stereo unspecified)	none (no result: PNC assembly inh, HPGD block)
O=C(CCCSc1nc2ccccc2s1)NCc1ccc2c(c1)OCO2	PNC assembly inh inconclusive, ALDH1A1 inh 3.5µM
Cc1ccccc1-c1noc(-c2ccccc2C(=O)NCc2ccco2)n1	ALDH1A1 inh 14µM (no result: PNC assembly inh, HPGD block)
O=C(Nc1cccc(-n2cnnn2)c1)c1ccco1	ALDH1A1 inh 40µM
COc1cc2[nH]c(=O)n(CCCCCC(=O)N3CC=C(c4ccccc4)CC3)c(=O)c2cc1OC	ALDH1A1 inh inconclusive, HPGD block inconclusive
CC(C)N(Cc1ccccc1)C(=S)Nc1ccccc1F	none (no result: PNC assembly inh, HPGD block)
CCOC(=O)C(C(C)=O)C(c1ccc(OC)cc1)C(C(C)=O)C(=O)OCC (stereo unspecified)	PNC assembly inh inconclusive
CCOc1ccc(Br)cc1S(=O)(=O)Nc1ccc(Cl)c(S(=O)(=O)N(CC)c2ccccc2)c1	none
O=C(Nc1ccc(OCc2ccccc2)cc1)c1cccnc1	PNC assembly inh -112
CCN1C(=O)N(CN2CCOCC2)C2C1N(CN1CCOCC1)C(=O)N2CC (stereo unspecified)	none
COc1ccc(NC(=O)Cn2c(=O)sc3ccccc32)c(OC)c1	none
O=[N+]([O-])c1ccc(NC(=S)N/C(=N/CS(=O)(=O)c2ccccc2)c2ccccc2)cc1	PNC assembly inh inconclusive, ALDH1A1 inh 28µM, HPGD block 28µM
FC(F)Oc1ccccc1/C=N/n1cnc2ccccc21	none (no result: PNC assembly inh, HPGD block)
N#CC1=C(N)Oc2cc(O)ccc2C1c1ccccc1 (stereo unspecified)	ALDH1A1 inh inconclusive
CCCOc1ccc(-c2nn(-c3ccccc3)cc2/C=C2\SC(=S)N(C3CCS(=O)(=O)C3)C2=O)cc1 (stereo unspecified)	none
O=C(NCc1ccc2c(c1)OCO2)NC1CCCCC1	none (no result: PNC assembly inh, HPGD block)
Cc1ccc(S(=O)(=O)CC(N)=O)cc1	none
Cc1nc2cc(C(=O)OCC(=O)Nc3ccc(C#N)cc3)ccc2n1-c1ccccc1	PNC assembly inh inconclusive, HPGD block inconclusive
Cc1cc(C)cc(NC(=O)OCCN2CCN(Cc3ccccc3)CCC2=O)c1	none
COC(=O)c1ccc(OC(=O)c2ccc(OCc3c(C)noc3C)c(OC)c2)cc1	none
CS(=O)(=O)N1CCc2cc(-c3csc(NCC4CCCO4)n3)ccc21 (stereo unspecified)	PNC assembly inh inconclusive, ALDH1A1 inh 14µM, HPGD block 40µM
CCOC(=O)N1CCN(c2ncnc3c2cnn3-c2ccc(Cl)cc2)CC1	ALDH1A1 inh 3.98µM, HPGD block inconclusive
CCOC(=O)c1nnn(-c2nonc2N)c1CN(C)C1CCCCC1	PNC assembly inh inconclusive, ALDH1A1 inh 2µM
Cc1ccc(N2C(=O)C3C(C2=O)C2C=CC3C23CC3)c([N+](=O)[O-])c1 (stereo unspecified)	ALDH1A1 inh 2.51µM (no result: PNC assembly inh, HPGD block)
Cc1cc(C(=S)N2CCOCC2)c(C)n1-c1ccc(F)cc1	ALDH1A1 inh 2.82µM (no result: PNC assembly inh, HPGD block)
O=C1NCN(c2ccccc2)C12CCN(c1nnnn1-c1ccccc1)CC2	PNC assembly inh inconclusive, ALDH1A1 inh 22µM
O=C(COC(=O)COc1ccccc1[N+](=O)[O-])Nc1ccc(S(=O)(=O)N2CCCCC2)cc1	ALDH1A1 inh 14µM
CCOC(=O)c1c(NC(=O)c2cc(C(C)C)on2)sc(C(C)=O)c1C	ALDH1A1 inh inconclusive, HPGD block inconclusive
COc1ccccc1NC(=O)Nc1ccccc1Br	none (no result: PNC assembly inh, HPGD block)
CC(=O)Nc1cc(NC(C)=O)cc(C(=O)NC(C)(C)C)c1	PNC assembly inh inconclusive
Cc1cc(SCC(=O)c2ccc(O)c(O)c2)nc2ccccc12	none (no result: PNC assembly inh, HPGD block)
CN1/C(=C\C(=O)Nc2ccc(Br)cc2)C(C)(C)c2ccccc21	ALDH1A1 inh inconclusive
CCc1ccc(CN2CCN(C(=O)c3cccc(OC)c3OC)CC2)cc1	PNC assembly inh -100, ALDH1A1 inh inconclusive
CCOC(=O)c1cc(CC)sc1/N=C/c1c(O)ccc2ccccc12	PNC assembly inh -88, ALDH1A1 inh inconclusive
Cc1c(NC(=O)/C(C#N)=C/c2ccc(-c3ccc(Cl)c(Cl)c3)o2)c(=O)n(-c2ccccc2)n1C	none
O=C(c1ccccc1)[C@@H]1O[C@H]1c1ccc(-c2ccccc2)cc1	HPGD block inconclusive (no result: PNC assembly inh)
COc1ccc2c(c1)O[C@@H](c1ccc3c(c1)OCO3)[C@H](OC(=O)NCCOc1ccccc1)C2=O	none (no result: PNC assembly inh)
NC(=O)c1csc(-c2ccncc2)n1	PNC assembly inh inconclusive
CCc1cccc(NC(=O)CSCc2cc(=O)[nH][nH]2)c1	PNC assembly inh inconclusive

Screening results from PubChem BioAssay.
